Out of some 2,300 compounds screened, about 550 (24%) were called active. No rule for the calls is given here. Only a sample is shown. Results with a measured potency or affinity are listed apart.

This assay can be described thus: Vero E6 cell cytotoxicity, dose response, cytotoxicity control for non-replicating M. tuberculosis project, secondary assay (AID 492998). Conditions: series mostly up to 20 µM.
As for `Cc1ccc2cc3c(nc2c1)OCC3`, the outcome was inactive. The result for `O=C(Nc1nccs1)c1cc2cc(Cl)ccc2oc1=O` reads “inactive”; that for `O=C(NNc1ccc([N+](=O)[O-])cc1)C1CC2CCCC(C1)C2=O` (stereo not drawn), “inactive”; that for `COCC(=O)Nc1ccccc1NC(C)=O`, “inactive”. Take `CCOc1ccc(OCc2ccc(C(=O)OCc3ccccn3)o2)cc1`: the call was inactive. The entry for `CCOc1cc(/C=N/NC(=O)c2ccccn2)ccc1OC(=O)c1cccs1` is “inactive”; for `O=C(OCc1ccc(Cl)c(Cl)c1)c1ccccn1` it is “inactive”; for `COC(=O)c1ccc(COC(=O)c2ccccn2)cc1` it is “inactive”.

For `Cc1ccccc1NC(=O)C1COc2ccccc2O1` (stereo not drawn), the outcome was inactive. The result for `O=C(OCc1ccccn1)c1ccc(COc2ccccc2Cl)o1` reads “inactive”. With `Nc1ccc2cc(Br)ccc2c1`, the outcome was inactive.

Take `N#CC(C(=O)NCc1ccco1)c1nc2ccccc2nc1N1CCOCC1` (stereo not drawn): the result was inactive.

Take `Nc1ncnc(Oc2cccc3cccnc23)c1[N+](=O)[O-]`: the compound was classed as inactive.

For the compound `Cc1c([N+](=O)[O-])cnc(Sc2ccccc2)c1[N+](=O)[O-]`, the compound was classed as inactive. The entry for `O=C(NNC(=O)c1ccccc1F)c1ccc(-c2ccc(Cl)cc2)o1` is “inactive”; for `Cn1cccc1/C=N/NC(=O)c1ccco1` it is “inactive”.

For `C=CCNc1nc(C(=O)OCC(=O)c2cccc(Br)c2)cs1`, the outcome was inactive.

Take `Cc1ccc(C(=O)CCNc2ccc(Br)cc2)o1`: the result was inactive. The result for `O=C(CCNc1ccc(Cl)c(C(F)(F)F)c1)c1ccco1` reads “inactive”.

On to `O=C(CCNc1cccc(Cl)c1)c1cccs1`, for which the outcome was inactive. For `COc1ccc(C(=O)CCNc2ccc(F)cc2)cc1`, the compound was called inactive. As for `O=C(COC(=O)c1ccc(O)cc1O)c1ccc2c(c1)OCO2`, the result was inactive.

In the case of `O=C(CCN1CCC(c2cccs2)=N1)c1cccs1`, the outcome was inactive. The entry for `C/C(=N\Nc1ccc(Cl)cc1)c1c(O)cc(C)oc1=O` is “inactive”; for `CSc1ccc(N=Nc2c(C)[nH]n(C)c2=O)cc1` it is “inactive”. The entry for `Cc1ccc(N=Nc2c(C)[nH]n(C(N)=S)c2=O)cc1` is “inactive”. The entry for `Cn1nnnc1N=N/C(=N/Nc1ccccc1)c1ccccc1` is “inactive”; for `CC(NC(=O)c1cc2ccccc2oc1=O)c1ccccc1` (stereo not drawn) it is “inactive”. For the compound `CCCCOC(=O)c1ccc(NC(=O)C2CCCO2)cc1` (stereo not drawn), the call was inactive.

Regarding `O=C(COc1ccc2ccccc2c1)N/N=C/c1ccccn1`, the result was inactive.

`Cc1cccc(OCC(=O)NNC(=O)c2cc3ccccc3oc2=O)c1`: the result was inactive. For the compound `O=C(COC(=O)CCC(=O)c1ccc(F)cc1)Nc1ccccc1`, the call was inactive. With `CC(=O)OCCNc1cc(SCc2ccco2)c2nonc2c1[N+](=O)[O-]`, the result was inactive. Regarding `CC(=O)OCCN(C)c1cc(SC(C)C)c2nonc2c1[N+](=O)[O-]`, the outcome was inactive. Take `C/C(Cn1nnc([N+](=O)[O-])n1)=N\NC(=O)c1ccncc1`: the outcome was inactive. In the case of `Cc1nc(-c2ccc(C(F)(F)F)cc2)sc1C(=O)NN`, the call was inactive. As for `Cc1cc(Cl)ccc1NNC(=O)c1cccs1`, the compound was called inactive. For the compound `COC(=O)COc1ccc2c(=O)c(-c3ccccc3OC)coc2c1`, the result was inactive. The result for `Cc1ccnc(NC(=O)c2cc3ccccc3o2)c1` reads “inactive”. The entry for `Cc1n[nH]c(C)c1CCOc1ccc(C(C)C)cc1` is “inactive”.

`COc1cc(OC)cc(-c2nc3ccccc3c(=O)o2)c1`: the compound was called inactive. With `CCCOC(=O)c1ccc(NC(=O)C2C3C=CC(O3)C2C(=O)O)cc1` (stereo not drawn), the call was inactive. `CCCCCCNC(=O)c1ccc(Br)o1`: the compound was called inactive. The entry for `CC(=O)CCC1CC(c2ccc(Cl)cc2)=NO1` (stereo not drawn) is “inactive”; for `C=CC[n+]1ccn(-c2nc3ccccc3nc2[N-]S(=O)(=O)c2cccs2)c1` it is “inactive”. As to `Cc1cc(C)c2sc(NC(=O)C3=COCCO3)nc2c1`, the outcome was inactive.

`COc1ccc(C(=O)Nc2nnc(C3=COCCO3)o2)cc1`: the compound was classed as inactive. The entry for `COC(=O)c1ccc(OCC(=O)c2cccc(OC)c2)cc1` is “inactive”. The entry for `CCOc1ccc(-c2nnc(NC(=O)CCCOc3cccc(C)c3)o2)cc1` is “inactive”; for `N[C@@H](Cc1ccccc1)c1nnc(SC/C=C/c2ccccc2)o1` it is “inactive”; for `CSCCC(=O)N1CCCC(N2CCN(c3cccc(C(F)(F)F)c3)CC2)C1` (stereo not drawn) it is “inactive”. Turning to `COc1cccc(CN2CCC(N(CCc3ccccc3)Cc3ccccc3)CC2)c1OC`, the result was inactive.

With `Cc1cc2ccccc2n1CCNC(=O)C(C)(C)C`, the call was inactive. On to `O=C(COc1ccc(Nc2ccccc2)cc1)OCC(=O)N1CCCCC1`, for which the call was inactive. With `CC(C)c1nnc(NC(=O)c2sc3ccccc3c2Cl)s1`, the compound was classed as inactive. The result for `CCc1nnc(NC(=O)c2cc3ccccc3oc2=O)s1` reads “inactive”; that for `CC(C)Cn1c(N)c(C(=O)COC(=O)c2ccc([N+](=O)[O-])o2)c(=O)n(C)c1=O`, “inactive”; that for `COC(=O)c1sc(NC(=O)c2ccc([N+](=O)[O-])o2)c(C#N)c1C`, “inactive”. The entry for `O=C(Nc1sc2c(c1C(=O)O)CCCCC2)c1ccccc1F` is “inactive”; for `O=C(c1ccc([N+](=O)[O-])o1)N1CCc2ccccc2C1` it is “inactive”.

On to `O=C(Nc1sc2c(c1C(=O)O)CCCC2)c1ccc(F)cc1`, for which the call was inactive. The result for `COc1ccc(COc2cccc(C=O)c2)cc1` reads “inactive”. The entry for `CCc1ccccc1NC(=O)C1COc2ccccc2O1` (stereo not drawn) is “inactive”. The entry for `O=C(OCc1cccc(F)c1)c1ccc2c(=O)n3c(nc2c1)CCC3` is “inactive”; for `Cc1c(Cl)cccc1NC(=O)C(=O)NNC(=O)c1ccccc1F` it is “inactive”. As to `COc1cccc(N2C(=O)NC(=O)/C(=C/c3ccc([N+](=O)[O-])s3)C2=O)c1`, the compound was called inactive.

As for `c1ccc2sc(SCc3ccc(-c4nnco4)cc3)nc2c1`, the call was inactive.

As to `Oc1c(Br)cc(Br)cc1/C=N/c1nccs1`, the call was inactive. The entry for `C/C(=N\NC(=O)c1nn(C)cc1Cl)c1ccncc1` is “inactive”; for `CCOc1ccc(NC(=O)Cn2sc3nc(C)cc(C)c3c2=O)cc1` it is “inactive”. Consider `CC(=O)c1ccc(OC(=O)c2ccc(-n3nc(C)cc3C)cc2)cc1`, for which the outcome was inactive.

Turning to `Cc1cc(N2CCC(C)CC2)nc(-n2nc(C)cc2C)n1`, the result was inactive.

On to `CCOc1ccc(OCC(=O)Nc2ccc(OC)cc2)cc1`, for which the call was inactive. Consider `CC1(C)OC(c2ccccc2)=C/C(=C\C=N\NC(=O)c2ccncc2)O1`, for which the compound was classed as inactive. Turning to `COc1ccc(N2CCN(CC(=O)NC(=O)NC(C)(C)C)CC2)cc1`, the compound was classed as inactive. For the compound `CN(C(=O)COC(=O)c1ccc([N+](=O)[O-])cc1Cl)C1CCCCC1`, the call was inactive.

Consider `O=C(N/N=C/c1ccc[nH]1)c1ccc(Cl)cc1`, for which the call was inactive. With `Cc1ccc(O)c(C(=O)c2cc(C#N)c(=O)n(-c3nccs3)c2)c1`, the result was inactive.

The values above are taken from PubChem BioAssay AID492998 (Southern Research Specialized Biocontainment Screening …, 2010).
